# Measurements: publication PMC7862700, “An all-to-all approach to the identification of sequence-specific readers for epigenetic DNA modifications on cytosine”
# Columns and labels:
# Assay in all cases: DAPPL (digital affinity profiling via proximity ligation, sequencing); 10 mM Tris-HCl pH 7.5, 50 mM NaCl, 1 mM DTT, 4% glycerol, room temperature, 30 min; GST-TFs on glutathione beads, 16-mer random dsDNA library, 0.1% formaldehyde crosslink after washing; high values mean tight binding
# FEV = target: T1, FEV (Homo sapiens, UniProt Q99581 1-238); details: protein: recombinant; tags: N-terminal GST; dsDNA, one strand shown
# T1 sequence: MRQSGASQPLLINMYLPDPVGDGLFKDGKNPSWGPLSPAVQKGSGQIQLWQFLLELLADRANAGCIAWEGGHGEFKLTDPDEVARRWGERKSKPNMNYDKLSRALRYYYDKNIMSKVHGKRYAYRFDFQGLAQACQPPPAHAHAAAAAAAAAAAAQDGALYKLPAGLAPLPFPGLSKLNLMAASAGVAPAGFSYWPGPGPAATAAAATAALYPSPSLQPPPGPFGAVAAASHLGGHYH
# Summary of the method: (§1)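 Binding signal is each hexamer's read frequency for a factor divided by its frequency in the tag-only sample. The factors were GST-fused human transcription factors from yeast, captured on glutathione beads, DNA-barcoded and pooled with that sample. Pools were incubated with 200 nmole of a random double-stranded 16-mer DNA library in Tris/NaCl/DTT/glycerol buffer at room temperature for 30 min, then washed, crosslinked with 0.1% formaldehyde, proximity-ligated with BsaI/T4 ligase (1 h, 37 °C), PCR-amplified and sequenced on an Illumina NextSeq500.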
# ETV5 = ETV5 (Homo sapiens, UniProt P41161 1-510); details: protein: recombinant; tags: N-terminal GST; dsDNA, one strand shown
# Summary of the method: as §1
# HSF1 = HSF1 (Homo sapiens, UniProt Q00613 1-529); details: protein: recombinant; tags: N-terminal GST; chain copies: 3; dsDNA, one strand shown
# Summary of the method: as §1
# SPIC = target: T2, SPIC (Homo sapiens, UniProt Q8N5J4 1-248); details: protein: recombinant; tags: N-terminal GST; dsDNA, one strand shown
# T2 sequence: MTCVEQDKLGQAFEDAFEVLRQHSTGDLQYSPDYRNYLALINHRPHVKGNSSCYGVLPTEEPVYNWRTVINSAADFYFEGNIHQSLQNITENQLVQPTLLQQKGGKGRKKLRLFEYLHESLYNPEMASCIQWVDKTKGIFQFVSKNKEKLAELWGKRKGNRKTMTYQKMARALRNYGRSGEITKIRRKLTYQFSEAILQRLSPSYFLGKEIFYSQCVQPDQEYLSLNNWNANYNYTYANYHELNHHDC
# Summary of the method: as §1
# ELF4 = ELF4 (Homo sapiens, UniProt Q99607 1-663); details: protein: recombinant; tags: N-terminal GST; dsDNA, one strand shown
# Summary of the method: as §1
# ELK4 = target: T3, ELK4 (Homo sapiens, UniProt P28324-2 1-405); details: protein: recombinant; tags: N-terminal GST; dsDNA, one strand shown
# T3 sequence: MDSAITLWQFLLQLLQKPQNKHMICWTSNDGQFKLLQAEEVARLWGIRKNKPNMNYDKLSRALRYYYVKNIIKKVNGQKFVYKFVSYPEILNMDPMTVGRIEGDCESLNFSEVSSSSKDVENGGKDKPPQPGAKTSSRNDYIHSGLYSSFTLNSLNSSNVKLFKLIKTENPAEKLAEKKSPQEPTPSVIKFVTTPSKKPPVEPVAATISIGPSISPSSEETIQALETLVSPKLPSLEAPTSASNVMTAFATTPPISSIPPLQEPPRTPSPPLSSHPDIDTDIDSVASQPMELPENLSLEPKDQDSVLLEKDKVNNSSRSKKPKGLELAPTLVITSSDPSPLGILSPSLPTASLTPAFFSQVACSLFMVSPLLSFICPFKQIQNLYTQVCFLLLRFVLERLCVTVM
# Summary of the method: as §1
# ETV2 = target: T4, ETV2 (Homo sapiens, UniProt O00321 1-342); details: protein: recombinant; tags: N-terminal GST; dsDNA, one strand shown
# T4 sequence: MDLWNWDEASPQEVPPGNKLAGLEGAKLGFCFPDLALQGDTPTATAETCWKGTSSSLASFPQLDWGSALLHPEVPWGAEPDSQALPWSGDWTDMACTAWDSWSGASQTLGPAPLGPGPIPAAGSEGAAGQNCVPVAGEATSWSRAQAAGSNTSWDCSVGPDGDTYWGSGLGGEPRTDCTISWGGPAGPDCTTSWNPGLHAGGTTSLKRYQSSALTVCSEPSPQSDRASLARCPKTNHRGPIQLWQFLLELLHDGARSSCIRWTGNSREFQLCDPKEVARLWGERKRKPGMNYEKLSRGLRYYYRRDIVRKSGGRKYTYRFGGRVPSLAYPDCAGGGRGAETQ
# Summary of the method: as §1
# ELF3 = target: T5, ELF3 (Homo sapiens, UniProt P78545 1-371); details: protein: recombinant; tags: N-terminal GST; dsDNA, one strand shown
# T5 sequence: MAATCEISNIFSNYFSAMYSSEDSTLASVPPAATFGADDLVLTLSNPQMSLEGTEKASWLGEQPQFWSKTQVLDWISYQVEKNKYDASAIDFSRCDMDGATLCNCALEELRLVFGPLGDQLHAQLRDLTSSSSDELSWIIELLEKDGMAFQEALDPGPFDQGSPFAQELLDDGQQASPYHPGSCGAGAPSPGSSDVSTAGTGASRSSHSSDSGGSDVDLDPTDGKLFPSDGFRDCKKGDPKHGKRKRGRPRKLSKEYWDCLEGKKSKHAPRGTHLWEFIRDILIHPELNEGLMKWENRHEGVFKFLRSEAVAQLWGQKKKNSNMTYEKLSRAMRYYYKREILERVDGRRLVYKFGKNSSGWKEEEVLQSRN
# Summary of the method: as §1
# CRX = CRX (Homo sapiens, UniProt O43186 1-299); details: protein: recombinant; tags: N-terminal GST; dsDNA, one strand shown
# Summary of the method: as §1
# ETV1 = ETV1 (Homo sapiens, UniProt P50549 1-477); details: protein: recombinant; tags: N-terminal GST; dsDNA, one strand shown
# Summary of the method: as §1
# ERF = target: T6, ERF (Homo sapiens, UniProt P50548 1-548); details: protein: recombinant; tags: N-terminal GST; dsDNA, one strand shown
# T6 sequence: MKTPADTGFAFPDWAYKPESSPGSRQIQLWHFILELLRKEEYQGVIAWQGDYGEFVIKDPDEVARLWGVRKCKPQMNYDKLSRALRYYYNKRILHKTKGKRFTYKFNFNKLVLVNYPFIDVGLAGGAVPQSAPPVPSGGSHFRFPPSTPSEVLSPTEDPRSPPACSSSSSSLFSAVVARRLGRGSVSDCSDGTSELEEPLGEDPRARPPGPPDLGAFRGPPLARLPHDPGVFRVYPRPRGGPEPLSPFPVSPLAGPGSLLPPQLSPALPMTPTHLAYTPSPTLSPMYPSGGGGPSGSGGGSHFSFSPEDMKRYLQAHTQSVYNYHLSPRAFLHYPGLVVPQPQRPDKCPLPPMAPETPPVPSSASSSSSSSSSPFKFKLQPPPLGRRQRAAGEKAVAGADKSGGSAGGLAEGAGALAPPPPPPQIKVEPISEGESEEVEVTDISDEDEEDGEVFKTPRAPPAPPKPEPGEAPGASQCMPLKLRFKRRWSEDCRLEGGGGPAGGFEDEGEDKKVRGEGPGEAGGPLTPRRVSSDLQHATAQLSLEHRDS
# Summary of the method: as §1
# ETV3L = target: T7, ETV3L (Homo sapiens, UniProt Q6ZN32 1-361); details: protein: recombinant; tags: N-terminal GST; dsDNA, one strand shown
# T7 sequence: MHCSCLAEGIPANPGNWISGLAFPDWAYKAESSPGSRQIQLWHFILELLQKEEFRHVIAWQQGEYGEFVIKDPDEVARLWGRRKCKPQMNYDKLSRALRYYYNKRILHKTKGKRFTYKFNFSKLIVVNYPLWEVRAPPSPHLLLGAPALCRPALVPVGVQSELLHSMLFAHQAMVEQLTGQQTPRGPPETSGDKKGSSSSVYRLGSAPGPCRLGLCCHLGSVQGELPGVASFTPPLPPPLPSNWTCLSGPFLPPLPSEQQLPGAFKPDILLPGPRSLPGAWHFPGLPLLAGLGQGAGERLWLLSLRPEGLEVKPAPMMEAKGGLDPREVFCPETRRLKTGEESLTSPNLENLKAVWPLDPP
# Summary of the method: as §1
# ETS2 = target: T8, ETS2 (Homo sapiens, UniProt P15036 1-469); details: protein: recombinant; tags: N-terminal GST; dsDNA, one strand shown
# T8 sequence: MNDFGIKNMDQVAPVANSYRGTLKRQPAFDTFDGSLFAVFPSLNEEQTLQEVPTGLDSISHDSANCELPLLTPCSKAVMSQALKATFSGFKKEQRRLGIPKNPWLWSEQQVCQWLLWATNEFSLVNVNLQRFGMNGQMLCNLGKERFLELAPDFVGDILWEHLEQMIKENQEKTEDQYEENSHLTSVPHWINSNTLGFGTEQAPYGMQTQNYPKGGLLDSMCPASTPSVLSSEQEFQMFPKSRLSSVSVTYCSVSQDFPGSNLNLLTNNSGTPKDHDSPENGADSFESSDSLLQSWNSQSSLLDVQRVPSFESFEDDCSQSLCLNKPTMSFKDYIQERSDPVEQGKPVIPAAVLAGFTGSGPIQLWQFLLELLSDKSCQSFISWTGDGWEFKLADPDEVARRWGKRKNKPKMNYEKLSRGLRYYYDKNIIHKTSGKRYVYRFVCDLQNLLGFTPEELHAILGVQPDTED
# Summary of the method: as §1
# SPDEF = target: T9, SPDEF (Homo sapiens, UniProt O95238 1-335); details: protein: recombinant; tags: N-terminal GST; dsDNA, one strand shown
# T9 sequence: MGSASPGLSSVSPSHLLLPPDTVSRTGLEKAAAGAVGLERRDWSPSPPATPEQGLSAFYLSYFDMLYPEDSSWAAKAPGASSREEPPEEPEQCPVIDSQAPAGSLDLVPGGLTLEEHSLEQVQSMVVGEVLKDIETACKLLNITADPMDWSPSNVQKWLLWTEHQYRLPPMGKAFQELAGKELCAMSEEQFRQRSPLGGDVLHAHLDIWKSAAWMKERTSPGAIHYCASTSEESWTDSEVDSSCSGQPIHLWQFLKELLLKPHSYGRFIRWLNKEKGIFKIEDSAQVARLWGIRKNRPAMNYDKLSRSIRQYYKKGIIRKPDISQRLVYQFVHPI
# Summary of the method: as §1
# ETV7 = target: T10, ETV7 (Homo sapiens, UniProt Q9Y603 1-341); details: protein: recombinant; tags: N-terminal GST; dsDNA, one strand shown
# T10 sequence: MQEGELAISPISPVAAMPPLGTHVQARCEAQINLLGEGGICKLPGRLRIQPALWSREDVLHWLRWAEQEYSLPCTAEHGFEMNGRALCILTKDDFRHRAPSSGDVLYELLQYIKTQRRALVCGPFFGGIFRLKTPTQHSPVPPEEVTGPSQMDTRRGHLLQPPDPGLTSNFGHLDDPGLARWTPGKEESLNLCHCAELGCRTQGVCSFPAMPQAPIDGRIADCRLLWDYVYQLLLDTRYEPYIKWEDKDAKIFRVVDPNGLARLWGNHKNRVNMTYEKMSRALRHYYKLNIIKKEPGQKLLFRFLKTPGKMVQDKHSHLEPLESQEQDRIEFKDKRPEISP
# Summary of the method: as §1
# ELF5 = target: T11, ELF5 (Homo sapiens, UniProt Q9UKW6-2 1-255); details: protein: recombinant; tags: N-terminal GST; dsDNA, one strand shown
# T11 sequence: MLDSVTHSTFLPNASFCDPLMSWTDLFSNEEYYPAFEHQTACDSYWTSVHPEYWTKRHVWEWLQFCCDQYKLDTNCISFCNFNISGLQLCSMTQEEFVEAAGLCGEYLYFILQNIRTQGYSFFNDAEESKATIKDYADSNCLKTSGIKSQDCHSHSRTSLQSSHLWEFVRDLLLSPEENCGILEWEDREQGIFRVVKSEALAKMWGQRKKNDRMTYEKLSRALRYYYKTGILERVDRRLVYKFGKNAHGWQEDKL
# Summary of the method: as §1
# ETV3 = target: T12, ETV3 (Homo sapiens, UniProt P41162-2 1-143); details: protein: recombinant; tags: N-terminal GST; dsDNA, one strand shown
# T12 sequence: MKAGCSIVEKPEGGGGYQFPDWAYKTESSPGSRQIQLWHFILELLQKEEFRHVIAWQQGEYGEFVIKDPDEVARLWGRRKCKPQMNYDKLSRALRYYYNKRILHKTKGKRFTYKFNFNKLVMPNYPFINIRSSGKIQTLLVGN
# Summary of the method: as §1
# ETV6 = ETV6 (Homo sapiens, UniProt P41212 1-452); details: protein: recombinant; tags: N-terminal GST; dsDNA, one strand shown
# Summary of the method: as §1
# HSF1, sequence (Q00613 whole entry): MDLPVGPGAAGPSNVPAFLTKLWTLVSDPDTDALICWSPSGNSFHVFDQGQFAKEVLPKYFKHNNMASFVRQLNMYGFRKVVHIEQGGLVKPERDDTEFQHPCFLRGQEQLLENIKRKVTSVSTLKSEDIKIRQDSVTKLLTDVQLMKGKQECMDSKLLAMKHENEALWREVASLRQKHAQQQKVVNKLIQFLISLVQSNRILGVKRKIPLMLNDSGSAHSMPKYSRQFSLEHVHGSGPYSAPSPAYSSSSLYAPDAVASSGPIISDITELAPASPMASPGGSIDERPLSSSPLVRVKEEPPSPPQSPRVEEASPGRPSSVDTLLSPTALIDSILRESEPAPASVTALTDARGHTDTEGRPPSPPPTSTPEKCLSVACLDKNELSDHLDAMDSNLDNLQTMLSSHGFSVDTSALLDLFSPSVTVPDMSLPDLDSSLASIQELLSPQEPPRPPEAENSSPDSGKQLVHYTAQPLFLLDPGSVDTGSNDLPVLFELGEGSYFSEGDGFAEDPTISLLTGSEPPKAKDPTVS
# CRX, sequence (O43186 whole entry): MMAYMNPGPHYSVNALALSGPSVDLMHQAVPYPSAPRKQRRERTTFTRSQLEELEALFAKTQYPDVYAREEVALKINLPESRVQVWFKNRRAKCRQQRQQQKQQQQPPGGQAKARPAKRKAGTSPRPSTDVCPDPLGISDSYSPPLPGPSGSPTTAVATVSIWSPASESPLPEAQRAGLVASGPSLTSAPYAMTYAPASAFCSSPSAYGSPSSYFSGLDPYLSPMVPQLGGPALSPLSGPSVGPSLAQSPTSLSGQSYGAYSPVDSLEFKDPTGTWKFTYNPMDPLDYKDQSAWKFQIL
# ELF4, sequence (Q99607 whole entry): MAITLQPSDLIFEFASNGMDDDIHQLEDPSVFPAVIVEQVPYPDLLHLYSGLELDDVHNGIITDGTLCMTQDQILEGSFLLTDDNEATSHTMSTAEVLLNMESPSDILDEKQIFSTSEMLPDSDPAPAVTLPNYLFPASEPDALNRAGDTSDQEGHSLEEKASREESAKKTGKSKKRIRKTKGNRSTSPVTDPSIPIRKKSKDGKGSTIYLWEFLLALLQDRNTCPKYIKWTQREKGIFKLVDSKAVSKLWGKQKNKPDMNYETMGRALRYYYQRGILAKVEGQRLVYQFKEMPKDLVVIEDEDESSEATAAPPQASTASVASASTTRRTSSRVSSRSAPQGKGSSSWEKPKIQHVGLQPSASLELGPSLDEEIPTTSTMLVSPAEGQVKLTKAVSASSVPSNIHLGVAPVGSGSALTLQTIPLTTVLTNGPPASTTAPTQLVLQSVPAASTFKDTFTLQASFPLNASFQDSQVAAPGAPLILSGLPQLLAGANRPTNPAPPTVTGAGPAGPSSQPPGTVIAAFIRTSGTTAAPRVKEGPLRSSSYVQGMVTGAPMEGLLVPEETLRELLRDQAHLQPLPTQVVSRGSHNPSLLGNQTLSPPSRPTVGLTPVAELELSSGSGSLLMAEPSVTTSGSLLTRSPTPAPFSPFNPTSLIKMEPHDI
# ETV1, sequence (P50549 whole entry): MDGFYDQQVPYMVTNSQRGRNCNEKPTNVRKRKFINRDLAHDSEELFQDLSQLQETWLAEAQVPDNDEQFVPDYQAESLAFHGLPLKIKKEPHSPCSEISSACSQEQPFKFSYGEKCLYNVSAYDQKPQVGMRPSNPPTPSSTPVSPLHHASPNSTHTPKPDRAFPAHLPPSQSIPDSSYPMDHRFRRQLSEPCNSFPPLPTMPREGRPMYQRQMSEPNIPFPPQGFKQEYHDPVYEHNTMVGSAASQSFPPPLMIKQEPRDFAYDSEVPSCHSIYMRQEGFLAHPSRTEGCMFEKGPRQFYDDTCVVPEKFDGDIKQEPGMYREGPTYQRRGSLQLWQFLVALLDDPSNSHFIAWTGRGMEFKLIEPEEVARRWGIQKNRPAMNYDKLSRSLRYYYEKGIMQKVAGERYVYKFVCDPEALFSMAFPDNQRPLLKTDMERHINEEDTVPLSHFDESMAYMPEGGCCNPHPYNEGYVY
# ETV5, sequence (P41161 whole entry): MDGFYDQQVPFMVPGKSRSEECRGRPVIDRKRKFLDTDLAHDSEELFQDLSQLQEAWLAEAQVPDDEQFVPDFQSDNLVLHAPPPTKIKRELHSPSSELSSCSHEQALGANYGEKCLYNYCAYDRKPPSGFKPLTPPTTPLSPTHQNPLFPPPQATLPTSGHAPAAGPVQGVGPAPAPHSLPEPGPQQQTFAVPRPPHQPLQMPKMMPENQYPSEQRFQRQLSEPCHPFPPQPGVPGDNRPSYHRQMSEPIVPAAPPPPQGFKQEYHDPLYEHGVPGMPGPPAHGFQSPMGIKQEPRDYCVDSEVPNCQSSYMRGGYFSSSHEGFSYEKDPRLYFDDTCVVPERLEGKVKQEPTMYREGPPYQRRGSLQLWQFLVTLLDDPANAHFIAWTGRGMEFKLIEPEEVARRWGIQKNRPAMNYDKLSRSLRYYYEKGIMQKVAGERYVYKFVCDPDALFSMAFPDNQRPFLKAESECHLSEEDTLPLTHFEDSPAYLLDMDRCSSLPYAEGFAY
# ETV6, sequence (P41212 whole entry): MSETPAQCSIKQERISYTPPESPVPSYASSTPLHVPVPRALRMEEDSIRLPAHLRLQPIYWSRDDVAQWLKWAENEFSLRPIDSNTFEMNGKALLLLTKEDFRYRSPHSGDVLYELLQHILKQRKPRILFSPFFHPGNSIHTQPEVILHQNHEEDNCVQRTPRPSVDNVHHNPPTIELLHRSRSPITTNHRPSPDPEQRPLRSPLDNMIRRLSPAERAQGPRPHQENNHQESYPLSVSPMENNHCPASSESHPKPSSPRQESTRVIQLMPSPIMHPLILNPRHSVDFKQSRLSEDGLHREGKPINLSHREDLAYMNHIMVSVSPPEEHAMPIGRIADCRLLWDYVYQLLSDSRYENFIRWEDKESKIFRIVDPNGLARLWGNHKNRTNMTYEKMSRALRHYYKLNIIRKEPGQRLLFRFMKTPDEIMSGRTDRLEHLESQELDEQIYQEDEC
sequence,measurement,setting,value
TATCGT,binding signal,FEV,"1.05 fold enrichment (6-mer frequency, TF over GST control)"
same,binding signal,ETV5,"1.12 fold enrichment (6-mer frequency, TF over GST control)"
same,binding signal,HSF1,"1.17 fold enrichment (6-mer frequency, TF over GST control)"
same,binding signal,SPIC,"1.09 fold enrichment (6-mer frequency, TF over GST control)"
same,binding signal,ELF4,"1.07 fold enrichment (6-mer frequency, TF over GST control)"
same,binding signal,ELK4,"1.13 fold enrichment (6-mer frequency, TF over GST control)"
same,binding signal,ETV2,"1.16 fold enrichment (6-mer frequency, TF over GST control)"
same,binding signal,ELF3,"1.15 fold enrichment (6-mer frequency, TF over GST control)"
same,binding signal,CRX,"1.28 fold enrichment (6-mer frequency, TF over GST control)"
same,binding signal,ETV1,"1.21 fold enrichment (6-mer frequency, TF over GST control)"
same,binding signal,ERF,"1.28 fold enrichment (6-mer frequency, TF over GST control)"
same,binding signal,ETV3L,"1.08 fold enrichment (6-mer frequency, TF over GST control)"
same,binding signal,ETS2,"1.11 fold enrichment (6-mer frequency, TF over GST control)"
same,binding signal,SPDEF,"1.07 fold enrichment (6-mer frequency, TF over GST control)"
same,binding signal,ETV7,"1.08 fold enrichment (6-mer frequency, TF over GST control)"
same,binding signal,ELF5,"1.08 fold enrichment (6-mer frequency, TF over GST control)"
same,binding signal,ETV3,"1.15 fold enrichment (6-mer frequency, TF over GST control)"
same,binding signal,ETV6,"1.12 fold enrichment (6-mer frequency, TF over GST control)"
